CCHFV vOTU inh: blocks the CCHF virus ovarian tumor domain protease; CCHFV vOTU protease, Pep-AMC fluorescence; inhibition, % at 11.5 µM; 370,000 compounds, 0.55% hits; AID 651958; in the data active = inhibition above about 30%
Anthrax LF inh2: inhibitors of Bacillus anthracis lethal factor protease | 360,000 compounds, 0.12% hits | multiplex microsphere protease cleavage assay, LF | AID 588501 | inhibition, % at 10 µM
BoNT-F LC inh: inhibitors of Botulinum neurotoxin F light chain protease. AID 588497. inhibition, % at 10 µM. 360,000 compounds, 0.22% hits. Multiplex microsphere protease cleavage assay, flow cytometry; in the data active = inhibition above about 35%, passing the limit was not always enough; inconclusive = no clear call, values can overlap the other calls
Bead autofluor: counter-screen for toxin protease inhibitors: compound fluorescence; compound autofluorescence counterscreen, microsphere flow cytometry; hits give high values; 360,000 compounds, 3.1% hits; fluorescence intensity (test concentration not listed); in the data active = fluorescence intensity above about 16000; inconclusive = no clear call, values can overlap the other calls
3CLpro inhibitor: SARS-CoV 3CLpro protease inhibition | AID 1706 | P0C6X7 | inhibition, % at 6 µM | recombinant SARS-CoV 3CLpro, quenched FRET peptide cleavage | 290,000 compounds, 0.14% hits; in the data active = inhibition above about 12%
BoNT-A LC inh2: blocks Botulinum neurotoxin A light chain protease; multiplex microsphere protease substrate cleavage, flow cytometry; inhibition, % at 10 µM; 360,000 compounds, 0.17% hits; AID 588499
Each line names hits and unclear results; the compound was inactive in the other large screens. An excerpt weighted towards active compounds, which were near 3.9% of everything screened. Rule as the data show it, unless noted: active = inhibition above about 30%; inconclusive = no clear call, values can overlap the other calls; inactive = below that.

CCNC(=S)NNC(=O)CSc1nc2ccccc2c(=O)n1-c1ccc(Cl)cc1	none (no result: Anthrax LF inh2, BoNT-F LC inh, Bead autofluor, 3CLpro inhibitor, BoNT-A LC inh2)
Cc1ccc(S(=O)(=O)Oc2ccc(/C=C3\N=C(c4cccc(C)c4)OC3=O)cc2)cc1	Bead autofluor 21802
CCc1nc(N2CCCCC2)c2oc3ccccc3c2n1	Bead autofluor 23515
Cc1ccc(C(=O)NN2C(=O)/C(=C/c3cn(C)c4ccccc34)SC2=S)cc1	BoNT-A LC inh2 43
CCn1c(=O)cc(OCC(=O)Nc2ccc(C)cn2)c2ccccc21	Bead autofluor 19603
CC(C)NC(=O)N[C@@H]1C[C@@H]2O[C@@H](CO)CC[C@@H]2O[C@@H]1CCc1ccc(-c2ccccc2F)cc1	none (no result: Anthrax LF inh2, BoNT-F LC inh, Bead autofluor, 3CLpro inhibitor, BoNT-A LC inh2)
CC(=NCCCN1CCOCC1)c1c(O)n(Cc2ccccc2)c(=O)[nH]c1=O	none
COC(=O)C1CN(Cc2cn(CCOC(C)=O)nn2)CCS(=O)(=O)N1Cc1ccccc1 (centres undefined)	none (no result: Anthrax LF inh2, BoNT-F LC inh, Bead autofluor, 3CLpro inhibitor, BoNT-A LC inh2)
CCOc1ccc(S(=O)(=O)N/N=C2/CC(c3ccccc3)Oc3ccccc32)cc1 (centres undefined)	Bead autofluor 19045
O=[N+]([O-])c1cc(-n2cnnn2)ccc1N1CCC(Cc2ccccc2)CC1	Bead autofluor 16952
O=C(Nc1ccccc1)c1cc(-n2cnnc2)ccc1Cl	none
COCCNC(=O)C1(C)Oc2ccccc2NC1=O (centres undefined)	none
O=C(C1CC2C=CC1C2)N1CCN(c2ccccc2)CC1 (centres undefined)	none
COc1ccccc1N1CCN(C(=O)C(NS(=O)(=O)c2cccs2)c2ccccc2)CC1 (centres undefined)	Bead autofluor 16978
N#Cc1c(NC(=O)CSc2nc3c(c(C(F)(F)F)n2)CCc2ccccc2-3)sc2c1CCCC2	Bead autofluor 22691
COc1cccc(-c2nnn(CC(=O)NC3CCCC3)n2)c1OC	Bead autofluor 16511
C=CCN=C1NC(c2ccc(F)cc2)C(C(=O)OC)=C(C)N1C (centres undefined)	none (no result: Anthrax LF inh2, BoNT-F LC inh, Bead autofluor, 3CLpro inhibitor, BoNT-A LC inh2)
CCNC(=S)NNC(=O)c1cc(C2CC2)nc2ccccc12	Bead autofluor 22689
COc1ccc(CCCc2nnc(SCC(=O)Nc3cc(C)c(C)cc3Br)o2)cc1	Bead autofluor 21054
CCCn1nc2ccccc2c1P(=N)(N1CCOCC1)N1CCOCC1	Bead autofluor 20501, BoNT-A LC inh2 inconclusive
C=C(C)CSc1nc2sc3c(c2c(=O)n1-c1ccccc1)CCN(C)C3	BoNT-A LC inh2 37.4
CCCCN(c1ccccc1)S(=O)(=O)c1ccc2c(c1)CCN2C(=O)CCC(=O)O	Bead autofluor 22207
CC(=O)c1cccc(NC(=O)CSc2nc(N3CCCCC3)nc(N3CCCCC3)n2)c1	none
O=C1NC(Cc2cnc[nH]2)C(=O)N2CCCC12 (centres undefined)	none (no result: Anthrax LF inh2, BoNT-F LC inh, Bead autofluor, 3CLpro inhibitor, BoNT-A LC inh2)
Cn1c(-c2ccc(C(C)(C)C)cc2)n[nH]c1=S	none
C=C(C)CN1C(=O)C(O)(CC(=O)c2ccc3c(c2)OCCO3)c2ccccc21 (centres undefined)	none
Cc1cc(C)cc(C(=O)Oc2coc(CSc3nnc(NC(=O)C4CC4)s3)cc2=O)c1	BoNT-A LC inh2 38.2
c1ccc(Cn2ccc3ccc(-c4ccc5ccn(Cc6ccc7ccccc7c6)c5c4)cc32)cc1	none (no result: Anthrax LF inh2, BoNT-F LC inh, Bead autofluor, 3CLpro inhibitor, BoNT-A LC inh2)
CCOC(=O)c1c(C)c(C(=O)N2CCCCCC2)c(C)n1C	Bead autofluor 23943
Cc1ccc(Sc2nnc(Cc3ccccc3)c3ccccc23)cc1	Bead autofluor 22795, BoNT-A LC inh2 inconclusive
Cc1c2c(cc3c1[nH]c1ccccc13)C=NCC2	Bead autofluor 21778 (no result: 3CLpro inhibitor)
O=C(c1cccs1)N(CC1CCCO1)c1nc(-c2ccccc2)cs1 (centres undefined)	Bead autofluor 23325
CC(C)c1nnc(SCc2ccc(CSc3nnc(C(C)C)n3N)cc2)n1N	none
CCOC(=O)c1sc(NC(=O)CSc2nnc(C)s2)c(C(=O)OCC)c1C	Bead autofluor 22787
CC(C)[C@H](NC(=O)OC(C)(C)C)C(=O)N1CCC(Oc2cccnc2)CC1	none (no result: Anthrax LF inh2, BoNT-F LC inh, Bead autofluor, 3CLpro inhibitor, BoNT-A LC inh2)
CCCCCn1c(C)c(CC(=O)Nc2ccc(Oc3cccnc3)c(C)c2)c2ccccc21	none (no result: Anthrax LF inh2, BoNT-F LC inh, Bead autofluor, 3CLpro inhibitor, BoNT-A LC inh2)
CC(C)c1ccc2oc(-c3ccc(N)cc3)nc2c1	Bead autofluor 21916
Cc1cc(C(=O)N2CCC(Cc3ccccc3)CC2)no1	none
Cc1onc(-c2ccccc2Cl)c1C(=O)Nc1ccc(OCC(=O)N2CCOCC2)cc1	Bead autofluor 16183
CC(C)[C@H](NC(=O)[C@@H](N)Cc1ccccc1)C(=O)N1CCC2CCN(Cc3ccccc3)CC21 (some centres undefined)	none (no result: Anthrax LF inh2, BoNT-F LC inh, Bead autofluor, 3CLpro inhibitor, BoNT-A LC inh2)
CCCc1cc(=O)[nH]c(SCc2cc(Cl)ccc2OC(F)F)n1	Bead autofluor 24635
CC1COCC(C)N1S(=O)(=O)c1ccc2c(c1)CCN2C(=O)C1CCC1 (centres undefined)	none (no result: Anthrax LF inh2, BoNT-F LC inh, Bead autofluor, 3CLpro inhibitor, BoNT-A LC inh2)
CCCCCCSc1cc(-c2nc3cc(C)ccn3c2NC2CCCCC2)ccc1OC	none (no result: 3CLpro inhibitor)
O=C(Nc1ccc(Cl)c(Cl)c1)C1CCN(c2nnc(-n3cccc3)s2)CC1	none (no result: Anthrax LF inh2, BoNT-F LC inh, Bead autofluor, 3CLpro inhibitor, BoNT-A LC inh2)
COc1ccc(C2C(C(=O)Nc3cc(OC)ccc3OC)CCC(=O)N2c2ccc(OC)cc2)cc1 (centres undefined)	none (no result: Anthrax LF inh2, BoNT-F LC inh, Bead autofluor, 3CLpro inhibitor, BoNT-A LC inh2)
C=CCOc1c(Br)cc(C2NC(=O)NC(C)=C2C(C)=O)cc1OCC (centres undefined)	Bead autofluor 22042
O=C1c2[nH]nc(-c3ccccc3O)c2C(c2cccc(Cl)c2)N1CC1CCCO1 (centres undefined)	Bead autofluor 22113
O=C1CC(c2ccccc2)n2ncnc2N1 (centres undefined)	Bead autofluor 21144, BoNT-A LC inh2 inconclusive
COc1ccc(C(CNC(=O)c2ccc(-c3nc4ccccc4s3)o2)N2CCCC2)cc1 (centres undefined)	Bead autofluor 20254 (no result: 3CLpro inhibitor)
CNC(=O)CN(C)S(=O)(=O)c1ccc(F)cc1	Bead autofluor 23131, BoNT-A LC inh2 inconclusive
C/C(=N\N=C(/N)SC1CC(=O)N(c2ccccc2)C1=O)c1cccs1 (centres undefined)	none
Cc1ccc(C(=O)N(C)[C@H]2C[C@H]3c4[nH]c5c(-c6ccccc6)cccc5c4CCN3C(=O)[C@H]2[C@H](C)O)cc1	none (no result: Anthrax LF inh2, BoNT-F LC inh, Bead autofluor, 3CLpro inhibitor, BoNT-A LC inh2)
Cc1nc(Nc2ccncc2)c2oc3ccccc3c2n1	none
Cc1ccc(C)c(N2CCN(C(=O)c3cc4sccc4n3C)CC2)c1	Bead autofluor 22451, BoNT-A LC inh2 inconclusive
COC(=O)C1=C(C)N(Cc2cccc(C(F)(F)F)c2)C(=NCc2ccc3c(c2)OCO3)NC1c1ccc(F)cc1 (centres undefined)	none (no result: Anthrax LF inh2, BoNT-F LC inh, Bead autofluor, 3CLpro inhibitor, BoNT-A LC inh2)
CCCc1ccc(OCc2ccc(C(=O)OC)o2)c(OC)c1	Bead autofluor 23181 (no result: CCHFV vOTU inh)
Cc1ccc(NC(=O)N2CCCC(c3ccccc3)C2)cc1 (centres undefined)	none
N#CCCN(CCC#N)C(=O)COc1ccc(Cl)cc1Cl	Bead autofluor 18547
COC(=O)[C@]12C[C@H](CC(=O)N3CCCCC3)C(=O)N(Cc3ccc4c(c3)OCO4)C1=C[C@H](C(C)(C)C)O[C@@H]2C	none (no result: Anthrax LF inh2, BoNT-F LC inh, Bead autofluor, 3CLpro inhibitor, BoNT-A LC inh2)
O=S(=O)(c1sccc1Br)n1c(CN2CCOCC2)nc2ccccc21	none (no result: Anthrax LF inh2, BoNT-F LC inh, Bead autofluor, 3CLpro inhibitor, BoNT-A LC inh2)
Cc1c(CCC(=O)O)c(=O)oc2cc(OCc3cccc(Cl)c3)ccc12	BoNT-F LC inh 39.7
COc1ccc(N2C(=O)CC(N3CCC(O)(c4ccc(Cl)cc4)CC3)C2=O)cc1 (centres undefined)	Bead autofluor 16898, BoNT-A LC inh2 inconclusive

Source: PubChem (several laboratories)
